Assay results: ChEMBL document CHEMBL3988442, “University of Dundee, Small-Polar-MMV Screening Library” (2021)
Screen size: about 69,000 compounds; about 420 (0.61%) showed an effect of 50% or more. The sample as a whole holds a higher share of strong results than the screen did.

These compounds were tested against T1, Histidine--tRNA ligase (Leishmania infantum) (UniProt A4I591) (assay: Leishmania infantum Histidine tRNA synthetase (LdHisRS)). Settings: 30 µM.
T1 sequence (whole entry): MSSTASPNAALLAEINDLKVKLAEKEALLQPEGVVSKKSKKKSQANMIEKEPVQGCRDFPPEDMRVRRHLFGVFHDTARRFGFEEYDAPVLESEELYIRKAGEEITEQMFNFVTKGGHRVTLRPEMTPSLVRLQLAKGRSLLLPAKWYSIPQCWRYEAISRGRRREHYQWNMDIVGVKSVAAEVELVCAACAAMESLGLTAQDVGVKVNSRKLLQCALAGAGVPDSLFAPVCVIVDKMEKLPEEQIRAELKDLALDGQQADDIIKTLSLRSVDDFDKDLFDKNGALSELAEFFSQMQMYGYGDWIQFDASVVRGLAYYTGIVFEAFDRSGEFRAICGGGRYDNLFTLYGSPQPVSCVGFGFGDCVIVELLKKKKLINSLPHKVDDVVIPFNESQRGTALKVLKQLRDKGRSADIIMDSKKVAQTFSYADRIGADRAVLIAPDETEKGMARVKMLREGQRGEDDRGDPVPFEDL
Type: functional
Set-up: scale not given: in the data most compounds retested in dose-response had high values

| SMILES | Percent Effect |
| --- | --- |
| Cc1nccn1-c1cccc(C2CCCN(C(=O)c3cc[nH]n3)C2)n1 (stereo unspecified) | 17.1% |
| NC(=O)C1=NC2=NS(=O)(=O)c3ccccc3N2N1Cc1ccccc1Cl | 37.1% |
| c1cc(-c2ccc3c(c2)CCC32CCNCC2)ccn1 | 53.5% |
| CN(C)CCNC(=O)[C@H]1C[C@@H]2CN(C(=O)NC3CCCC3)C[C@H]1O2 | 8.62% |
| Cc1cc(CNc2ccc(C(F)(F)F)cc2)no1 | 17% |
| COc1ccc(C(=O)N2CCN(c3cc(CCN)nc(C)n3)CC2)cc1 | 50.4% |
| COCCNC(=O)[C@H]1CN(Cc2nccs2)C[C@H]2OCC[C@@H]12 | 15.2% |
| O=C(c1cncc(N2CCCC3(CCNCC3)CC2)n1)N1CCCCC1 | 31.7% |
| COc1cccc(C2CC(=O)Nc3nc(N4CCCCC4)sc32)c1OC (stereo unspecified) | 120% |
| CC(=O)N1CCCCC1c1nnc2n1CCNC2 (stereo unspecified) | 2.76% |
| COc1ccccc1N1CCC(CNCc2cccc(O)c2)C1 (stereo unspecified) | 21.4% |
| Cc1ncsc1CN1CC[C@H]2OCC[C@@]2(C(=O)N2CCCO2)C1 | 16.8% |
| c1cc(CN2CC[C@@H]3[C@@H](CO[C@H]3CN3CCOCC3)C2)cs1 | 18.1% |
| CN1C(=O)[C@H]2CC[C@@H]1CN(C(=O)Nc1cccc3ccccc13)C2 | 68.6% |
| CC(C)(O)CCc1cccc(C(=O)NCc2cnn3cccnc23)c1 | 2.22% |
| O=C(CC1CCCC1)Nc1ccc(-n2cc(Br)cn2)nc1 | 10.5% |
| Cc1ccncc1NC(=O)C1CSc2ncc(C)c(=O)n2C1 (stereo unspecified) | 15.4% |
| Cc1cncc(C(=O)N2C[C@@H]3CN(S(C)(=O)=O)CCO[C@@H]3C2)c1 | 15.1% |
| Cc1cc(=O)n(C)cc1NC(=O)Cc1cccc(Cl)c1 | 107% |
| N#Cc1ccc(CNCC2(c3ccccc3)CCOCC2)cc1 | 42.9% |
| Cc1nnc(NCC(c2ccco2)N2CCCCC2)c(C#N)c1C (stereo unspecified) | 32.9% |
| CC(C)NC(=O)N1CC[C@@H]2CN(Cc3ccccc3)S(=O)(=O)[C@@H]2CC1 | 1.5% |
| COCc1nc2cc(NCc3sc(C)nc3C)ccc2o1 | 79.5% |
| Cc1cccc(OCCNC(=O)CN2CCc3cncnc3C2)c1 | 20.2% |

| SMILES | Percent Effect |
| --- | --- |
| Cn1nc(Cn2ccnc2)c2c1CN(c1nccs1)C2 | 52.6% |
| Cc1nc(-c2ccco2)ccc1C(=O)N1CCn2c(C)nnc2C1 | 25.4% |
| COc1ccc(-n2cc(CNC(=O)c3ccc[nH]3)nn2)cc1 | 54.2% |
| NC[C@H]1CC[C@H](C(NC(=O)c2ccccn2)c2ccccn2)CC1 (stereo partly specified) | 22.9% |
| NC(=O)CN1C(=O)CO[C@H]2CN(Cc3ccc(Cl)cc3)C[C@H]21 | 10.8% |
| O=C(O)C1c2nc[nH]c2CCN1Cc1ccc(-c2ccccc2)s1 (stereo unspecified) | 28.8% |
| CC(C)NC(=O)C1Cc2nc(-c3ccsc3)sc2N1CC1CC1 (stereo unspecified) | 51.4% |
| O=C(NCC1CC1)[C@H]1C[C@@H]2CN(S(=O)(=O)Cc3ccccc3)C[C@H]1O2 | -0.73% |
| Cc1noc(C)c1C(=O)N1C[C@@H]2CCCO[C@@H]2[C@H](N(C)C)C1 | 7.96% |
| O=C1NCCN1C1CCN(Cc2coc(-c3ccc(F)cc3)n2)CC1 | 9.82% |
| Cn1nc2c(cc1=O)CN(c1nc3ccccc3s1)CC2 | 90.9% |
| CC(C)(CN)NS(=O)(=O)c1cccc(F)c1F | 11.8% |
| CCN(CC1CCOCC1)C(=O)Cn1cccc(C(F)(F)F)c1=O | 13.2% |
| COc1ccc(CN2CCO[C@@H]3C[C@@H](C(=O)NC(C)C)C[C@H]32)cc1 | 25% |
| CN(C)C(=O)NC[C@H]1OC[C@@H]2CCN(Cc3ccoc3)C[C@@H]21 | -1.89% |
| COCC(=O)N1C[C@H]2CNC[C@@]2(C(=O)NCc2cc(C)n[nH]2)C1 | 1.43% |
| CCc1cc(N[C@@H]2C[C@H]3CC[C@@H]2C3)n2nccc2n1 | 25.7% |
| CC(C)=CCN1CCN(Cc2ncc[nH]2)[C@H]2CS(=O)(=O)C[C@H]21 | 0% |
| CCNC(=O)CN1CCN(c2cc(C)nc(-c3ccncc3)n2)CC1 | 30.1% |
| CSc1ccccc1C(=O)N1C[C@H]2CC[C@@H]1CN(C(=O)C1CCC1)C2 | 14.5% |
| O=C(NCC1CC1)[C@@H]1CCO[C@@H]2CCN(Cc3ccsc3)C[C@H]21 | 20% |
| CN(C)C(=O)N1C[C@@H]2CC[C@H](C1)N(Cc1nnc(-c3ccco3)o1)C2 | -9.89% |
| COCC(=O)N1CC[C@H]2O[C@@H](C)C[C@H]2C1 | 12% |
| COc1ccc(CN2CCO[C@H]3[C@H](Oc4ccccn4)CC[C@@H]32)cc1 | 25.7% |

| SMILES | Percent Effect |
| --- | --- |
| COc1ccccc1N1CCC(NCc2c(C)noc2C)C1 (stereo unspecified) | 7.14% |
| CCCSCC(=O)N1C[C@H]2CC[C@@H]1CN(c1ncccn1)C2 | 4.17% |
| CNc1nc(C(=O)N2C[C@H]3CC[C@@H]2CN(C2CCOCC2)C3)cs1 | 4.17% |
| Cc1ccc(C(=O)N2CC[C@@]3(O)CCN(C(=O)N(C)C)C[C@H]3C2)cc1Cl | -2.13% |
| COc1cccn(Cc2nnc(-c3cccnc3)o2)c1=O | 39.3% |
| COCCn1ccc(NC(=O)Nc2ccccn2)n1 | 13.2% |
| CCC(=O)N(C)Cc1cccc(OC(C)C)c1 | 4.46% |
| CN(C)CCN1CCCC12CCN(C(=O)c1cccn1C)CC2 | 5.88% |
| N#Cc1ccc(C(=O)N2CC[C@H]3[C@H]2CCN3CC2CCOCC2)cc1 | -5.77% |
| Cc1cc(C)n(C2CN(CC(=O)N(C)Cc3ccsc3)C2)n1 | 43.8% |
| Cc1ccsc1C(=O)Nc1cnn(CC(=O)NC2CCCC2)c1 | 3.23% |
| COc1ccc(C(NCc2cccc(C#N)c2)C2CC2)cc1 (stereo unspecified) | 3.8% |
| CCc1ccccc1OCCN1CC[C@@]2(O)CCNC[C@H]2C1 | 15.8% |
| O=C(CC1=CSC2=NCCN12)N1CCCC(CCc2cccc(F)c2)C1 (stereo unspecified) | 28.3% |
| FC(F)(F)c1ccc(-c2cc(NC3CCNCC3)nc3[nH]ccc23)nc1 | 63.9% |
| Cc1ccsc1C(=O)Nc1cc(Br)c(=O)n(C)c1 | 107% |
| CN1[C@H](CN2CCCC2)C[C@@H]2CN(C(=O)c3ccsc3)CC[C@@H]21 | 0.917% |
| CCC1CN(CCC(=O)N(C)C)CCN1CCOC (stereo unspecified) | 50% |
| O=C(C1CCC1)N1CCN(Cc2ccccc2F)[C@H]2CS(=O)(=O)C[C@H]21 | 23.3% |
| c1cnc(N2CCO[C@H]3CN(Cc4csnn4)C[C@H]32)cn1 | 26.3% |
| CC(C)(C)SCCN1CC(=O)N2CC[C@@H](O)C[C@H]2C1=O | 10.6% |
| Cc1nccn1CCCn1cncc1-c1ccc2c(c1)CCCN2C | 30.9% |
| COc1ccc(CC(=O)N2CC[C@@H]3[C@H](CC2)N(C)CCS3(=O)=O)cc1 | 17.1% |
